Test results as given in PubChem BioAssay (NCATS).
Unmarked numbers belong to inactive results. Results filed as inconclusive are left out. Where a call stands in place of a potency, no number is given. Active and inactive are the calls of the source. The call rests on the fitted dose curve; in most records, active means well fitted curve in the direction sought with a large enough effect; inconclusive means small, poorly fitted or top-dose-only effect, or another doubt; inactive means no such curve, though single readings can be large; an effect the other way counts as inactive or inconclusive.

Legend:
[1] = Cellular Toxicity (caspase-3) Mesangial (AID 660); details: mesangial cells, normalized: DMSO 0%, 100 µM tamoxifen 100%; at 91.7 µM (top of the series);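 further: cells exposed to compound for 16 h before the caspase read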
Outline: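 Human renal glomerular mesangial cells (1000/well) were treated with compounds for 16 h at 37 °C in complete medium, then caspase 3/7 activity was read by Caspase-Glo luminescence. Data were normalized to DMSO and 100 uM tamoxifen; AC50 from Hill fits.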

[2] = Cellular Toxicity (caspase-3) SK-N-SH (AID 661)
Outline: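 SK-N-SH human neuroblastoma cells (1500/well) were treated with compounds for 16 hr at 37 °C in complete medium; caspase 3/7 activity was read by Caspase-Glo luminescence. AC50 came from Hill fits of data normalized to DMSO and 10 uM staurosporine.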

[3] = Cellular Toxicity (caspase-3) H-4-II-E (AID 663); details: H-4-II-E rat hepatoma, scaled: DMSO 0%, 100 µM tamoxifen 100%; at 92.2 µM (top of the series);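 further: cells exposed to compound for 16 hr before readout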
Outline: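 Apoptosis induction is scored as increased luminescence from caspase 3/7 substrate cleavage in rat hepatoma H-4-II-E cells exposed to compound for 16 hr. Activity is scaled between DMSO and 100 uM tamoxifen.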

[4] = Cellular Toxicity (caspase-3) N2a (AID 665);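 further: compound exposure lasted 16 h at 37 °C before readout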
Outline: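 Mouse N2a neuroblastoma cells (1500/well) were treated with compounds for 16 h at 37 °C, then caspase-3/7 activity was read by Caspase-Glo luminescence after 1 h at room temperature. Data were normalized to DMSO and 10 uM staurosporine; AC50 from Hill fits.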

[5] = Cellular Toxicity (caspase-3) NIH 3T3 (AID 666);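 further: caspase signal read after 16 h compound exposure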
Outline: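 Mouse NIH 3T3 fibroblasts (1000 cells/well) were treated with compound for 16 hr at 37°C in complete medium; caspase-3/7 activity was read by Caspase-Glo luminescence. Normalized to DMSO and 100 uM tamoxifen; AC50 from Hill fits.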

[6] = Cellular Toxicity (caspase-3) Renal Proximal Tubule (AID 667); details: Potency: caspase-3 activation;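 further: cells exposed to compound for 16 hours at 37 °C before detection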
Outline: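 AC50 derived by standard Hill fit of concentration-response data, normalized between DMSO basal and 10 uM staurosporine as 100% stimulation. Cells: primary rat kidney proximal tubule, 16 h treatment at 37 °C.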

[7] = target: Cytochrome P450 3A4 (Homo sapiens) (UniProt P08684); assay: qHTS Assay for Inhibitors and Substrates of Cytochrome P450 3A4 (AID 884); further: nearly all actives have a fitted effect of over 50% in size; further: potency means the concentration at half of the fitted maximal effect
Outline: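 20 nM human CYP3A4 with 25 uM Luciferin-PPXE (at KM) in 200 mM KPO4, preincubated 10 min with compound; NADPH regeneration started a 60 min RT reaction. Luciferin detected by luminescence, normalized to 57 uM ketoconazole as full inhibition.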

[8] = Cell Viability - LYMP2-001 (AID 921); further: nearly all actives have a fitted effect of over 70% in size
Outline: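 Steps: seed 2500 lymphoblastoid cells/well; 5 hr, 37 C; add compound; 24 hr, 37 C; CellTiter-Glo reagent, 30 min room temperature; read luminescence. Concentration-response modeled by Hill equation for AC50.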

[9] = MultiTox-Fluor Cytotoxicity Assay - LYMP1-001 - Dead Cells (AID 946)
Outline: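 AC50 from Hill fit of concentration-response; data normalized to DMSO (basal) and 15 uM tetraoctylammonium bromide (100%). LYMP1-001 lymphoblastoid cells, 2500/well, 16 hr compound at 37 C; dead-cell protease fluorescence, Ex/Em 485/520.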

[10] = MultiTox-Fluor Cytotoxicity Assay - LYMP1-001 - Live Cells (AID 947)
[11] = Cell Viability - LYMP1-002 - Assay at 16 hr (AID 948)
Outline: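 Seed 2500 LYMP1-002 cells per well in complete medium and hold 5 hr at 37 C. Add compound across a concentration series and incubate 16 hr at 37 C. Add CellTiter-Glo, wait 30 min at room temperature, read luminescence.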

[12] = MultiTox-Fluor Cytotoxicity Assay - LYMP1-002 - Live Cells (AID 955)
Outline: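 Human lymphoblastoid LYMP1-002 cells, 2500/well in complete medium, rested 5 hr at 37 C, then exposed to compounds for 16 hr at 37 C. Live-cell protease cleavage of GF-AFC read by fluorescence (Ex/Em 405/510) after 60 min at room temperature; AC50 from Hill fits.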

[13] = MultiTox-Fluor Cytotoxicity Assay - LYMP1-002 - Dead Cells (AID 960); further: nearly all actives have a fitted effect of over 60% in size
Outline: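 Human lymphoblastoid cells (LYMP1-002), 2500/well in complete medium, were exposed to compounds for 16 hr at 37 C. Dead-cell protease activity was read as bis-AAF-R110 fluorescence (Ex/Em 485/520), normalized to DMSO and 15 uM tetraoctylammonium bromide; AC50 from Hill fits.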

[14] = MultiTox-Fluor Cytotoxicity Assay - LYMP1-003 - Dead Cells (AID 961); further: nearly all actives have a fitted effect of over 70% in size
Outline: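 Human lymphoblastoid LYMP1-003 cells (2500/well) were treated with compounds for 16 hr at 37 C in complete medium. Dead-cell protease release was read by bis-AAF-R110 fluorescence (Ex/Em 485/520). AC50 came from Hill fits, normalized to DMSO and 15 uM tetraoctylammonium bromide.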

[15] = MultiTox-Fluor Cytotoxicity Assay - LYMP1-003 - Live Cells (AID 962);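 further: cytotoxic hits lower the live-cell protease signal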
Outline: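 LYMP1-003 human lymphoblastoid cells (2500/well) in complete medium were preincubated 5 hr at 37 C, then exposed to compounds for 16 hr at 37 C. Live-cell protease cleavage of GF-AFC read by fluorescence (Ex/Em 405/510); AC50 from Hill fits.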

[16] = Cell Viability - LYMP1-003 - Assay at 24 hr (AID 963)
Outline: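 Human lymphoblastoid LYMP1-003 cells (2500/well) were rested 5 hr at 37 C, then exposed to compounds in complete medium for 24 hr at 37 C. Cellular ATP was quantified by CellTiter-Glo luminescence, and AC50 values came from Hill fits of concentration-response data.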

[17] = Cell Viability - LYMP1-003 - Assay at 40 hr (AID 964); further: nearly all actives have a fitted effect of over 60% in size
Outline: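 Human lymphoblastoid LYMP1-003 cells, 2500/well in complete medium, rested 5 hr at 37 C, then exposed to compounds for 40 hr at 37 C. Viability read as intracellular ATP by CellTiter-Glo luminescence; AC50 from Hill fits of concentration-response data.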

[18] = Cell Viability - LYMP2-003 (AID 965);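 further: cells exposed to compounds for 24 h before reading; nearly all actives have a fitted effect of over 50% in size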
Outline: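 Seed 2500 lymphoblastoid cells/well; incubate 5 hr, 37 C; add compounds; incubate 24 hr, 37 C; add CellTiter-Glo, 30 min RT; read luminescence. AC50 from Hill fit.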

[19] = Cellular Toxicity (caspase-3) Hek293 (AID 664); details: HEK293 caspase-3 activation, DMSO = 0%, 100 µM tamoxifen = 100%; at 92.2 µM (top of the series);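 further: cells exposed to compound for 16 h at 37 °C before readout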
Outline: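 HEK293 cells were exposed to compounds in complete medium for 16 hr at 37 °C, then caspase-3/7 activity was read by Caspase-Glo 3/7 luminescence after 20 min at room temperature. Data normalized to DMSO and 100 uM tamoxifen; AC50 from Hill fits.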

[20] = target: Cytochrome P450 3A4 (Homo sapiens) (UniProt P08684); assay: qHTS Assay for Activators of Cytochrome P450 3A4 (AID 885); further: nearly all actives have a fitted effect of over 65% in size
Outline: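 20nM CYP3A4 + 25uM Luciferin-PPXE (=KM), 200mM KPO4; cpd 10 min RT; NADPH regen, 60 min RT; stop w/ detection buffer, 20 min; luminescence. Normalized to 57 uM ketoconazole.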

Chain of Cytochrome P450 3A4 (Homo sapiens) (P08684 whole entry, looked up): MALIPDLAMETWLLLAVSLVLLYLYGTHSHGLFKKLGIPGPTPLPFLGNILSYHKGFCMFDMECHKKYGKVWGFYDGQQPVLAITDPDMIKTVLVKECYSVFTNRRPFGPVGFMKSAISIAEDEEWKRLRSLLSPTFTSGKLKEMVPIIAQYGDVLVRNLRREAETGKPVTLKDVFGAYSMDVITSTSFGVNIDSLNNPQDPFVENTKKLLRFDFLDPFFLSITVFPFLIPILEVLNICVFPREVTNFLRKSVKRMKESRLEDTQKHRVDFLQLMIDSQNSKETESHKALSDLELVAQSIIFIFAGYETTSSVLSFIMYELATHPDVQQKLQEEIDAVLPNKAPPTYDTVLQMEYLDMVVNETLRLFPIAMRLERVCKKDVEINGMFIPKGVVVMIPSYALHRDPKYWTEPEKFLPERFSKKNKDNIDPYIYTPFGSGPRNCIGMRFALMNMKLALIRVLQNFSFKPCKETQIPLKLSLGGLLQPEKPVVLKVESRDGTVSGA

| SMILES | caspase-3 activation [1] [%] | outcome [2] | caspase-3 activation [3] [%] | outcome [4] | outcome [5] | Potency [6] | Potency [7] | Potency [8] | outcome [9] | outcome [10] | outcome [11] | outcome [12] | outcome [13] | Potency [14] | Potency [15] | Potency [16] | Potency [17] | Potency [18] | caspase-3 activation [19] [%] | outcome [20] |
| --- | --- | --- | --- | --- | --- | --- | --- | --- | --- | --- | --- | --- | --- | --- | --- | --- | --- | --- | --- | --- |
| Nc1cccc(O)c1 | 0.168 | inactive | -0.484 | inactive | inactive | inactive | inactive | inactive | inactive | inactive | inactive | inactive | inactive | inactive | inactive | inactive | inactive | inactive | – | – |
| CC(C)(O)C(=O)O | -0.246 | inactive | – | inactive | inactive | inactive | inactive | inactive | inactive | inactive | inactive | inactive | inactive | inactive | inactive | inactive | inactive | inactive | 0.779 | – |
| O=Cc1c(Cl)cccc1Cl | -0.583 | inactive | 5.93 | inactive | inactive | inactive | inactive | inactive | inactive | – | inactive | inactive | inactive | – | inactive | inactive | – | inactive | – | – |
| CCCCC(C=O)CC (configuration not stated) | 0.71 | inactive | 3.13 | inactive | inactive | inactive | – | inactive | inactive | inactive | inactive | inactive | inactive | inactive | inactive | inactive | inactive | inactive | – | – |
| O=C(O[C@@H](C(=O)O)[C@@H](OC(=O)c1ccccc1)C(=O)O)c1ccccc1 | 0.793 | inactive | 0.201 | inactive | inactive | inactive | inactive | inactive | inactive | inactive | inactive | inactive | inactive | inactive | inactive | inactive | inactive | inactive | – | – |
| c1ccsc1 | -0.223 | inactive | 0.78 | inactive | inactive | inactive | – | inactive | inactive | inactive | inactive | inactive | inactive | inactive | inactive | inactive | – | inactive | – | – |
| NS(=O)(=O)O | 1.36 | inactive | 1.83 | inactive | inactive | inactive | – | inactive | inactive | inactive | inactive | inactive | inactive | inactive | inactive | inactive | inactive | inactive | – | – |
| COc1ccc(OC)cc1 | 0.503 | inactive | -0.441 | inactive | inactive | inactive | – | inactive | inactive | inactive | inactive | inactive | inactive | inactive | inactive | inactive | inactive | inactive | – | – |
| Cc1ccc(N(C)C)cc1 | 0.102 | inactive | – | inactive | inactive | inactive | inactive | inactive | inactive | inactive | inactive | inactive | inactive | inactive | inactive | inactive | inactive | inactive | -0.882 | – |
| O=C1OC(=O)c2c(Cl)c(Cl)c(Cl)c(Cl)c21 | -0.0678 | inactive | -0.63 | inactive | inactive | inactive | inactive | inactive | inactive | inactive | inactive | inactive | – | inactive | inactive | inactive | inactive | inactive | – | – |
| CCCCCCCCC/C=C/CC1CC(=O)OC1=O (configuration not stated) | 0.816 | inactive | 1.69 | inactive | inactive | inactive | inactive | inactive | inactive | inactive | inactive | inactive | – | inactive | inactive | – | – | inactive | – | – |
| Cc1ccc2c(c1[N+](=O)[O-])C(=O)c1ccccc1C2=O | -0.888 | inactive | – | inactive | inactive | inactive | 12.6 µM (active) | inactive | inactive | – | inactive | inactive | – | – | inactive | inactive | inactive | inactive | -1.55 | inactive |
| c1ccc2[nH]cnc2c1 | 0.6 | inactive | -0.984 | inactive | inactive | inactive | – | inactive | inactive | inactive | inactive | inactive | inactive | inactive | inactive | inactive | inactive | inactive | – | – |
| Cc1cccc(C(=O)O)c1[N+](=O)[O-] | 0.577 | inactive | 0.904 | inactive | inactive | inactive | inactive | inactive | inactive | inactive | inactive | inactive | inactive | – | inactive | – | inactive | inactive | – | – |
| Cc1ccc2nc(-c3ccc(N)cc3)sc2c1S(=O)(=O)O | -3.9 | inactive | -4.87 | inactive | – | inactive | – | inactive | inactive | inactive | inactive | inactive | inactive | inactive | inactive | inactive | inactive | inactive | – | inactive |
